Results from PubChem BioAssay AID485346 (Sanford-Burnham Center for Chemical Genomics, 2010).
Among all 330,000 compounds or so, about 10,000 (3%) were called active. This is one part of a sample in which actives are shown more often than they occur. Values without a mark were called inactive.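 How the source made its calls: active means inhibition of at least 50% at 8 µM in the primary screen; inactive means the rest.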

biological target: Protein Mdm4 (Homo sapiens) + E3 ubiquitin-protein ligase Mdm2 (Homo sapiens) (UniProt O15151+Q00987); assay: inhibitors of human Mdm2-MdmX association, primary screen, cell-based, luminescence, split luciferase, SaOS-2, uHTS (AID 485346); settings: SaOS-2 split-luciferase Mdm2/MdmX complementation, at 8 µM, hits give high values
Sequence (O15151 whole entry, looked up): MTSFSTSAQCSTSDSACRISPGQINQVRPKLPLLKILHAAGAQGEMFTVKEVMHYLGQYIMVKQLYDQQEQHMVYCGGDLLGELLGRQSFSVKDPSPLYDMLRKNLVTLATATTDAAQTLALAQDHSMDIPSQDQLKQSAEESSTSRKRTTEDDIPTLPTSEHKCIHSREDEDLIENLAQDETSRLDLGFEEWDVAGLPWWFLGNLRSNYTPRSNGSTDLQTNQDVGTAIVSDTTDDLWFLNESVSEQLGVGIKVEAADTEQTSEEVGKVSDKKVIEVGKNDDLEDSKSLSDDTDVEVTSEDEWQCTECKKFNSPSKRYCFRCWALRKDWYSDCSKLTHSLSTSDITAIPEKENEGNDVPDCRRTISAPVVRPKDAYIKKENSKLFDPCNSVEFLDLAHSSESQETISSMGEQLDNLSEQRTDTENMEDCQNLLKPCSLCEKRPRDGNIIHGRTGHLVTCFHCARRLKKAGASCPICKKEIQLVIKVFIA
Sequence (Q00987 whole entry, looked up): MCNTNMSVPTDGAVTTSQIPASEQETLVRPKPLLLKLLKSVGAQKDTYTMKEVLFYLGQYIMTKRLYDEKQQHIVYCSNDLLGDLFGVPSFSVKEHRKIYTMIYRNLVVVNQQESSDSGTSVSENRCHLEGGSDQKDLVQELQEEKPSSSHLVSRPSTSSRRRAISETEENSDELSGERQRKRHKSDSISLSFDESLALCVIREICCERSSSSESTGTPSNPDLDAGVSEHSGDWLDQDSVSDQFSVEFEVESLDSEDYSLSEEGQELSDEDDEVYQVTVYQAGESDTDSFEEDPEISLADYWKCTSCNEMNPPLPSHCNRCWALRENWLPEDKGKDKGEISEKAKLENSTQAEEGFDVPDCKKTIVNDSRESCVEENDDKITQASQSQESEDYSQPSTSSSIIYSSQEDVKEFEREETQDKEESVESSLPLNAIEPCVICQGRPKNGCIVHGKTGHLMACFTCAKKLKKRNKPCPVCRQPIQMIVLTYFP

Q: How did the inhibition turn out when `CCN(CC)c1ccc(C(=O)c2cnc(/N=C/N(C)C)s2)cc1` was run?
A: -23.2%

Q: Which inhibition does the source give for `CCN(CC)C(=O)CC(c1ccc2c(c1)OCO2)c1c(OC)cc(OC)c2c(-c3ccccc3)cc(=O)oc12` (stereo unspecified) here?
A: 13%

Q: Which inhibition does the source give for `FC(F)(F)c1nnc2c3ccccc3c(Cl)nn12` here?
A: 64.4% (active)

Q: For `COc1ccc(-n2nc3c(N4CCC(C(=O)NCc5ccccc5)CC4)nnc(C)c3c2C)cc1`, which inhibition is on record?
A: 40.9%

Q: For `N#Cc1c(NC(=O)CSc2nc3ccccc3c(=O)n2Cc2ccco2)sc2c1CCCC2`, which inhibition is on record?
A: 54.1% (active)

Q: `Cc1cc(NC(=O)CSc2nc(C(C)C)nc3sc4c(c23)CCC(C)C4)no1` (stereo unspecified) was tested. Which inhibition did it give?
A: 48.9%

Q: How did the inhibition turn out when `CCOC(=O)C(C)N(c1ccccc1Cl)S(C)(=O)=O` (stereo unspecified) was run?
A: 19%

Q: For `CCCC[C@@H]1CN=C(N)N1CCCC`, which inhibition is on record?
A: 16.5%

Q: `CC(=O)NCC(=O)NC1CCCc2c1cnn2-c1ccccc1F` (stereo unspecified) was tested. Which inhibition did it give?
A: -11.2%

Q: Which inhibition does the source give for `COc1ccc(CC(=O)Nc2ccc(-c3nnc(-c4ccc(C)cc4)o3)cc2)cc1` here?
A: 99.8% (active)

Q: Which inhibition does the source give for `Cc1cc(C)c(S(=O)(=O)N(C)CC(=O)NCC2CCCO2)c(C)c1` (stereo unspecified) here?
A: 0.089%

Q: For `O=C(CSc1nc(Nc2ccccc2)nc(N2CCOCC2)n1)Nc1cc(Cl)ccc1O`, which inhibition is on record?
A: 81.9% (active)

Q: How did the inhibition turn out when `Cn1cc(/C=C/c2nc3ccccc3c(=O)n2-c2cccc([N+](=O)[O-])c2)c2ccccc21` was run?
A: 72.2% (active)

Q: With `O=C(COC(=O)C1CC2C=CC1C2)Nc1ccccc1` (stereo unspecified) as the compound, how does the inhibition read?
A: -11.4%

Q: For `COc1ccc(S(=O)(=O)N2CCCCCC2)cc1NC(=O)Cc1ccc(OC)c(OC)c1`, which inhibition is on record?
A: 7.01%

Q: How did the inhibition turn out when `CCCN1CCN(C(=O)CCCNC(=O)c2ccc(Cl)cc2)CC1` was run?
A: -0.622%

Q: How did the inhibition turn out when `CN1CCN(c2ccccc2NC(=O)COc2ccc(C3CCCCC3)cc2)CC1` was run?
A: 51.3% (active)

Q: For `COc1ccc(S(=O)(=O)NCCc2c[nH]c3ccccc23)cc1OC`, which inhibition is on record?
A: 6.22%

Q: Which inhibition does the source give for `O=C(COC(=O)c1cc(-c2cccs2)nn1-c1ccccc1)Nc1cc([N+](=O)[O-])ccc1Cl` here?
A: -2.96%

Q: `CN(NC(=O)c1ccccc1)c1nc2ccccc2nc1C(F)(F)F` was tested. Which inhibition did it give?
A: 59.8% (active)

Q: With `COCCCNC(=O)CN1CCN(Cc2ccccc2Cl)C1=O` as the compound, how does the inhibition read?
A: -6.08%

Q: With `Cn1nccc1C(=O)NC1CCCc2c1cnn2-c1ccc(F)cc1F` (stereo unspecified) as the compound, how does the inhibition read?
A: 26.9%

Q: Which inhibition does the source give for `O=C(C[C@H]1C/C=C\C[C@@H](NC(=O)OCC2c3ccccc3-c3ccccc32)C(=O)O[C@@H](c2ccccc2)CNC1=O)N[C@H](CO)Cc1ccccc1` here?
A: 99.8% (active)

Q: With `CCN(C[C@H]1N[C@@](CC)(C(=O)OC)[C@H]2C(=O)N(Cc3ccccc3)C(=O)[C@@H]12)S(=O)(=O)c1ccccc1` as the compound, how does the inhibition read?
A: 9.24%

Q: How did the inhibition turn out when `CC1CCN(C(=O)c2cccc(S(=O)(=O)N3CCCc4ccccc43)c2)CC1` was run?
A: 16.9%

Q: `CCc1cccc(C)c1NC(=O)COC(=O)CNC(=O)c1cccs1` was tested. Which inhibition did it give?
A: -18.9%

Q: For `CC(=O)c1nc2ccccc2n1Cc1ccccc1`, which inhibition is on record?
A: 4.16%

Q: For `CN1C(=O)C2(OCCCO2)c2cc(Cl)ccc21`, which inhibition is on record?
A: 2.45%

Q: `O=S(=O)(Nc1cccc(Oc2ccc(Cl)cc2)n1)c1ccc(F)cc1` was tested. Which inhibition did it give?
A: 14.1%

Q: Which inhibition does the source give for `COc1ccc2c(c1)c1nc3n(c(=O)c1n2CC(=O)Nc1ccccc1)CCS3` here?
A: 41.9%

Q: With `C[C@@H]1CC[C@]2(O[C@@H](CCO)C[C@H](O)[C@H]2O)O1` as the compound, how does the inhibition read?
A: 16.3%

Q: How did the inhibition turn out when `Brc1ccc(C2=CC(c3ccco3)n3ncnc3N2)cc1` (stereo unspecified) was run?
A: 11.6%

Q: For `COc1ccccc1C(=O)N1C(CC(=O)Nc2ccccc2C)C(=O)NC2CCCCC21` (stereo unspecified), which inhibition is on record?
A: 10.2%

Q: `O=C(NNc1ccccc1Cl)C(O)(c1cccc(C(F)(F)F)c1)c1cccc(C(F)(F)F)c1` was tested. Which inhibition did it give?
A: 94.5% (active)

Q: `Cn1c(=O)n(Cc2ccco2)c(=N)c2c3c(sc21)CCCC3` was tested. Which inhibition did it give?
A: 15.6%

Q: How did the inhibition turn out when `Cc1ccc(-c2cn3cc([N+](=O)[O-])ccc3n2)cc1` was run?
A: -68.9%

Q: How did the inhibition turn out when `CCCc1ccc(C(=O)COC(=O)CN2C(=O)NC3(CCCCC3C)C2=O)cc1` (stereo unspecified) was run?
A: 11.7%

Q: Which inhibition does the source give for `Cc1ccc(-c2csc(-c3cc(C)on3)n2)cc1` here?
A: -47.3%

Q: Which inhibition does the source give for `COc1ccc(C(=O)NC(=S)NNC(=O)c2c(-c3ccccc3)noc2C)cc1` here?
A: 14.7%

Q: `C=CCn1c(C)cc(C2=NNC(=NCC)SC2)c1C` was tested. Which inhibition did it give?
A: 97.3% (active)

Q: `COc1ccc(CC(=O)Nc2ccc(C(=O)NC(C)(C)C)cc2)cc1` was tested. Which inhibition did it give?
A: -11.9%

Q: For `Cc1cccc(NC(=O)NC(=S)NC(=O)c2ccccc2)c1`, which inhibition is on record?
A: -38.5%

Q: With `CC(=O)Nc1ccc(S(=O)(=O)Nc2cc(C)cn(Cc3ccc(C)cc3)c2=O)cc1` as the compound, how does the inhibition read?
A: 17.7%

Q: How did the inhibition turn out when `COc1ccc(CCOC2OC(CO)C(OC(=O)/C=C/c3ccc(O)c(OC)c3)C(O[C@H]3O[C@@H](C)[C@H](O)[C@@H](O)[C@H]3O)C2O)cc1O` (stereo partly specified) was run?
A: -29.1%

Q: `COc1cccc(/C=N/Nc2ccc(Cl)nn2)c1` was tested. Which inhibition did it give?
A: -64.5%

Q: With `Clc1ccc2c(c1)C1=C(C(c3ccncc3)O2)C(c2ccc(Br)cc2)n2ncnc2N1` (stereo unspecified) as the compound, how does the inhibition read?
A: 70.4% (active)

Q: Which inhibition does the source give for `CN1CCN(S(=O)(=O)c2ccc(N3CCN(c4ccccc4O)CC3)c([N+](=O)[O-])c2)CC1` here?
A: 2.63%

Q: `O=C(Cn1cnc2c(nnn2Cc2ccc(F)cc2)c1=O)NCc1ccc2c(c1)OCO2` was tested. Which inhibition did it give?
A: 7.94%

Q: Which inhibition does the source give for `Cc1ccc(C)c(C(=O)N2CCC(n3nccc3NC(=O)C3CC3)CC2)c1` here?
A: 13.7%

Q: For `Cc1c(C(=O)NCC(c2ccco2)N2CCCC2)oc2ccc(Cl)cc12` (stereo unspecified), which inhibition is on record?
A: 21%

Q: With `Cc1cc(C)n(CCNCc2c(C(=O)N3C[C@@H](C)O[C@@H](C)C3)nc3ccc(Cl)cn23)n1` as the compound, how does the inhibition read?
A: 6.66%

Q: `Cc1ccc(Cn2nnc3c(=O)n(CC(=O)N4CCCCC4)cnc32)cc1` was tested. Which inhibition did it give?
A: 8.92%

Q: `COc1cccc(-c2nnc(NC(=O)c3ccc(S(=O)(=O)N(CC(C)C)CC(C)C)cc3)o2)c1` was tested. Which inhibition did it give?
A: 72.2% (active)

Q: `COC(=O)CCC(=O)N1CCCC(CO)(Cc2ccccc2)C1` (stereo unspecified) was tested. Which inhibition did it give?
A: -73.8%

Q: For `C[C@@H]1C[C@@H]2O[C@H]2/C=C\C=C\C(=O)Cc2c(Cl)c(O)cc(O)c2C(=O)O1`, which inhibition is on record?
A: 79.3% (active)

Q: How did the inhibition turn out when `O=C(Cc1csc(Nc2nc(=S)[nH]c3ccccc23)n1)NCCCN1CCN(c2cccc(Cl)c2)CC1` was run?
A: 77.1% (active)

Q: Which inhibition does the source give for `CC(=O)Nc1ccc(Nc2nc3c(S(=O)(=O)c4ccc(C)c(C)c4)nnn3c3ccccc23)cc1` here?
A: 23.4%

Q: Which inhibition does the source give for `O=C(N[C@@H](Cc1c[nH]c2ccccc12)C(=O)O)OCC1c2ccccc2-c2ccccc21` here?
A: -20.2%

Q: How did the inhibition turn out when `COc1ccccc1C(=O)NN1C(=O)C2C3C=CC(O3)C2C1=O` (stereo unspecified) was run?
A: 14.8%

Q: With `Cc1ccc(C)c(N2CCN(C(=O)CCc3nc(-c4cccc(C(F)(F)F)c4)no3)CC2)c1` as the compound, how does the inhibition read?
A: -17.8%

Q: For `COc1cc(OC)cc(C(=O)NC(=S)N2CCN(c3ccc(C(F)(F)F)cc3[N+](=O)[O-])CC2)c1`, which inhibition is on record?
A: 17.3%

Q: With `CCn1nccc1C(=O)Nc1ccc(Cl)c(Cl)c1` as the compound, how does the inhibition read?
A: 28.3%

Q: `C/C(=N/Nc1ccc(Cl)cc1)c1cnnc(-c2ccccc2)n1` was tested. Which inhibition did it give?
A: -8.35%

Q: `CCOC(=O)C1(CCOc2ccccc2)CCN(Cc2ccc(C#CCCO)cc2)CC1` was tested. Which inhibition did it give?
A: 27.4%

Q: With `Cc1cc(C)c2[nH]c(=O)c(CN(Cc3ccccc3)C(=S)NCCCN(C)C)cc2c1` as the compound, how does the inhibition read?
A: 90.9% (active)

Q: For `CC(C#N)OC(=O)c1cccnc1SCC(=O)Nc1ccc2c(c1)OCO2` (stereo unspecified), which inhibition is on record?
A: -12.8%

Q: For `C=CCN1C(=O)C(O)(CC(=O)c2ccc(Cl)cc2)c2ccccc21` (stereo unspecified), which inhibition is on record?
A: 4.99%

Q: With `Cc1ccc(C(C(=O)NCC2CCCO2)N(C(=O)c2snc(C(N)=O)c2N)c2ccc(C(C)C)cc2)o1` (stereo unspecified) as the compound, how does the inhibition read?
A: -3.18%

Q: With `O=C(N[C@H]1C/C=C\C(c2ccc(F)cc2)N(Cc2ccccc2)C(=O)C1)OCC1c2ccccc2-c2ccccc21` (stereo partly specified) as the compound, how does the inhibition read?
A: 20.2%

Q: For `CCNC(=O)c1c(O)c2cccc3c2n(c1=O)CC3`, which inhibition is on record?
A: 80.5% (active)

Q: `Cc1ccc2nc(-c3ccncc3)cc(C(=O)Nc3ccc4c(c3)OCCO4)c2c1` was tested. Which inhibition did it give?
A: 60.7% (active)

Q: For `Cc1onc(-c2ccc(Cl)cc2)c1-c1ccnn1S(=O)(=O)c1ccc(Cl)cc1`, which inhibition is on record?
A: 16.6%

Q: How did the inhibition turn out when `Nc1cccc(-c2cc(-c3ccccc3)nc(-c3cccc(N)c3)n2)c1` was run?
A: 65% (active)

Q: How did the inhibition turn out when `Cc1cccn2c(=O)c3cc(C(=O)NCC4CCCO4)c(=N)n(Cc4ccc(F)cc4)c3nc12` (stereo unspecified) was run?
A: 19.6%

Q: For `Cc1c(CN2CCC(CO)(CCOc3ccccc3)CC2)[nH]c2ccc(Cl)cc12`, which inhibition is on record?
A: 89.6% (active)

Q: How did the inhibition turn out when `C=CCC[C@H](Cc1ccc(F)cc1)C(=O)OC[C@H](C)NC(=O)[C@H](CC=C)CC(=O)N(CCO)Cc1ccccc1` was run?
A: -2.85%

Q: With `O=C(NCc1ccccc1CN1CCCC1)C1CCN(S(=O)(=O)c2ccc(Cl)cc2)CC1` as the compound, how does the inhibition read?
A: 3.2%

Q: With `CC1=CC(=C(C#N)c2nc3ccccc3s2)C=C(C)N1c1ccc(F)cc1F` as the compound, how does the inhibition read?
A: 12.5%

Q: How did the inhibition turn out when `Cc1ccc(CNC(=O)c2ccc(CS(=O)Cc3cccc(Cl)c3)o2)cc1` (stereo unspecified) was run?
A: -2.29%

Q: How did the inhibition turn out when `CCOc1ccc(N/C=C/C(=O)c2cc(OC)c(OC)c(OC)c2)cc1` was run?
A: 28.5%

Q: `Cc1nc2ccccc2nc(=O)c1NNc1ccc([N+](=O)[O-])cc1` was tested. Which inhibition did it give?
A: -2.46%

Q: How did the inhibition turn out when `O=C(CNC(=O)C12CC3CC(CC(C3)C1)C2)OCC(=O)N1CCCCC1` was run?
A: 19.2%

Q: For `O=c1[nH]nc(SCCS(=O)(=O)c2ccc(F)cc2)n1-c1ccccc1C(F)(F)F`, which inhibition is on record?
A: 25.1%

Q: Which inhibition does the source give for `CC(C)C(=O)Nc1ccc2oc(=O)ccc2c1` here?
A: 3.99%

Q: `COc1ccc(-c2c(C)cc3oc(=O)cc(-c4ccccc4)c3c2C)cc1F` was tested. Which inhibition did it give?
A: 2.64%

Q: With `Cc1ccc(NC(=O)C2CC2)cc1S(=O)(=O)N1CCOCC1` as the compound, how does the inhibition read?
A: -2.88%
